This is a sample that favours compounds with a hit; in the whole collection about 20% have one here.
Cycloheximide cs: counter-screen hit for Shiga toxin inhibitors, cycloheximide. cell reporter, cycloheximide protein synthesis inhibition counterscreen. max response, %. 300,000 tested, 12% active; in the data active = max response mostly above about 13%, no sharp cut-off; inactive = mostly below about 14%; also: read at 38.3 µM for the half of the compounds with a filed dose
Pf growth 48h: inhibits P. falciparum growth in the first generation, 48 h. P. falciparum luciferase growth in erythrocytes, 48 h. Potency, µM (highest dose often 28.7 µM), hits mostly inhibitors. 310,000 tested, 5.9% active
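A one-generation exposure of luciferase-tagged malaria parasites in RPMI 1640/Albumax erythrocyte culture, 37 C and 5% CO2. Inhibition is inferred from decreased luminescence after adding detection reagent.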
HCMV inh: human cytomegalovirus inhibition. HFF cells, HCMV-luciferase reporter, 72 h; stronger effect = lower value. activity change, negative = inhibition, % at 57.5 µM. 410,000 tested, 4.5% active; in the data active = activity change below about -60%; inconclusive = no clear call, values can overlap the other calls; inactive = above about -39%
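Screen run at 2 compound doses on HFFs infected with reporter HCMV, MOI 1 PFU/cell. Luciferase activity from cell lysates at 72 h post infection gave inhibition relative to buffer-only and Salinomycin wells.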
Pf growth 96h: P. falciparum growth inhibition at 96 hour, primary screen for plastid delayed-death inhibitors; P. falciparum luciferase reporter growth, 96 h; Potency, µM (doses to about 28.7 µM), hits mostly inhibitors; 320,000 tested, 6.9% active; AID 504834
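Compounds incubated with erythrocytes infected by luciferase-expressing P. falciparum (2% hematocrit, 0.05% parasitemia final) for 96 hours, 37 C in 5% CO2. Growth inhibition scored as decreased luciferase luminescence.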
Shiga toxin inh: Shiga toxin inhibition; Vero cells, Shiga toxin protein synthesis inhibition reporter; inhibition, % at 38.7 µM; 290,000 tested, 9.2% active; AID 2315; in the data active = inhibition mostly above about 28%, no sharp cut-off; inactive = mostly below about 43%
A number is an active result; - = inactive; ? = inconclusive; . = not tested or not shown; + = active, no number. Unless noted, calls follow the shape of the dose curve; as a rule, active = well fitted inhibition curve with a large enough effect; inconclusive = small, poorly fitted or top-dose-only effect, or another doubt; inactive = no such curve, though single readings can be large or run the other way.

SMILES	Cycloheximide cs	Pf growth 48h	HCMV inh	Pf growth 96h	Shiga toxin inh
COc1ccc(NC(=O)Nc2ncccc2C)cc1	20.4	-	-	-	62.6
CCOc1ccc2nc(N3CCC(C(=O)Nc4ccccc4CC)CC3)sc2c1	.	.	-	.	.
Cc1ccc(-c2nnc(COC(=O)c3ccco3)o2)cc1	38	-	-	?	60
Fc1ccc(N2Cc3ccsc3C=N2)cc1	25	?	?	-	63
C(=C\c1ccccc1)/CN1CCN(c2ncnc3c2oc2ccccc23)CC1	-	-	-73	-	-
c1ccc(C2=NNC(c3ccco3)=Nc3ccccc32)cc1	17	?	?	-	-
O=C1/C(=C/c2cccnc2)CC/C1=C\c1cccnc1	62.9	?	-98.7	?	-
O=C(Nc1ccccc1N1CCN(C(=O)c2ccc(Cl)cc2)CC1)c1cccc([N+](=O)[O-])c1	-	-	-88	-	-
Cc1nc(NCC2CCCO2)c2nnn(Cc3c(F)cccc3Cl)c2n1 (centres undefined)	-	-	-	-	-
Cc1nn(-c2nc3ccccc3s2)c(C)c1Oc1ccccc1O	31.9	-	.	-	71.9
O=C(COc1ccc2ccccc2c1)Nc1ccccc1C(=O)O	19.9	-	-	-	-
Cc1cc(C)c2nc(N(CCCN(C)C)C(=O)c3ccc4c(c3)CCCC4)sc2c1	.	7.38µM	?	?	.
Cc1c(C#N)c2ccccc2n1CC(=O)N1CCCc2ccccc21	-	3.3µM	-	-	-
Cc1nnc(N/N=C/c2cc(C)n(-c3ccc(F)cc3)c2C)n1N	24	-	-	-	-
O=C(O)c1ccc2c(c1)C(=O)N([C@]1(C(=O)O)CC1c1ccccc1)C2=O (some centres undefined)	-	-	.	-	-
C[C@H](NC(=O)[C@@H](N)Cc1ccc(O)cc1)C(=O)NCC(=O)N[C@H]1CSSC[C@@H](C(=O)O)NC(=O)[C@H](CO)NC(=O)[C@H]([C@@H](C)O)NC(=O)[C@H](Cc2ccccc2)NC(=O)[C@H]([C@@H](C)O)NC(=O)[C@H](CCCCN)NC(=O)[C@@H](Cc2c[nH]c3ccccc23)NC(=O)[C@H](Cc2ccccc2)NC(=O)[C@H](Cc2ccccc2)NC(=O)[C@H](CC(N)=O)NC(=O)[C@H](CCCCN)NC1=O	-	.	.	.	-
Cc1ccc(CNC(=O)C2CC(c3cccc([N+](=O)[O-])c3)=NO2)cc1 (centres undefined)	-	2.6µM	-	-	-
O=C(OCC(=O)N1CCCCCC1)c1ccc[nH]c1=O	.	.	-60	.	.
CCN1C(Nc2ccccc2)=NC[C@@H]1Cc1ccccc1	-	?	-	-	-
CCN(CC)S(=O)(=O)c1ccc(Cc2ncc(C(F)(F)F)cc2Cl)s1	-	.	-	?	-
COc1ccc(CCNC(=O)c2ccc(NC(=O)CC3SC(N4CCCC4)=NC3=O)cc2)cc1OC (centres undefined)	.	.	-	.	.
COc1ccc(S[C@]2(c3nc(-c4cccnc4)no3)CC(=O)N[C@@H]2c2ccc(OC)cc2)cc1	.	.	-	.	.
O=C(/C=C/c1cccc([N+](=O)[O-])c1)NCC1CCCO1 (centres undefined)	-	-	-	-	-
O=C(Nc1ccc(Br)cc1)c1csc(-c2ccncc2)n1	-	-	?	?	-
CS(=O)(=O)N1CC(C(=O)NC2CCCC2)Oc2ccc(Cl)cc21 (centres undefined)	-	?	-	-	-
SMILES	Cycloheximide cs	Pf growth 48h	HCMV inh	Pf growth 96h	Shiga toxin inh
COc1ccc(C(=O)Nc2nc(C)c(C)s2)cc1OC	55	-	-	?	96
Cc1ccc(C(=O)CSc2ccccn2)cc1	46	-	-	.	113
Cc1cccc(OCC(=O)Nc2cccc(O)c2)c1	30	-	-	?	+
COc1ccc(OCc2cc(=O)c3ccc4c(c3o2)C=CC(C)(C)O4)cc1OC	.	.	-	.	.
C/C(N)=C(/C#N)C(=O)CSc1nnc(Cc2ccccc2F)n1N	-	-	-	-	-
Cc1ccc(-n2nnnc2SCC(N)=O)c(C)c1	-	-	-	.	-
O=C(NCc1ccc2c(c1)OCO2)c1ccc2c(c1)OCO2	26.3	-	-	-	45.7
O=C(Cc1ccccc1)N[C@@H](Cc1ccc(O)cc1)C(=O)O	-	-	.	-	-
C=CS(=O)(=O)N(C(=C)C(=O)OC)S(C)(=O)=O	.	.	-81	.	.
O=C(Nc1ccc(N2CCN(C(=O)c3ccco3)CC2)cc1)c1ccc([N+](=O)[O-])cc1Cl	-	11.7µM	-	?	-
Cc1cc2nc(/C(C#N)=C\c3ccc(-c4ccccc4C(=O)O)o3)[nH]c2cc1C	-	-	-	?	-
O=C(NCCC1=CCCCC1)c1cnsn1	35	-	-	4.7µM	46
O=C1NC2=C(CCc3ccccc32)C(c2ccccc2)N1 (centres undefined)	-	?	-	?	-
CCCOC(=O)c1ccc(NC(=O)c2cc(=O)[nH]c3ccccc23)cc1	-	-	-	-	-
O=C(O)c1ccc(N=Nc2c(O)[nH]c3ccc(Br)cc23)cc1	55.6	?	-	5.22µM	110.8
COc1ccc(-c2csc(N(CCCN(C)C)C(=O)c3cc(OC)c(OC)c(OC)c3)n2)cc1	-	?	-	?	-
Cc1ccc(C(=O)Nc2cccc(C(=O)N3CCOCC3)c2)cc1Cl	16	-	-	-	-
CC(=O)Nc1ccc(OCC(O)Cn2ccnc2C)cc1 (centres undefined)	-	-	?	-	-
C=CCn1cnc2c(nnn2-c2ccc(C)c(Cl)c2)c1=O	-	-	-	-	-
O=C(CSc1nnnn1C1CCCC1)c1ccc2c(c1)OCCO2	33	-	-	?	-
Cc1ccccc1C(=O)Oc1ccc(-c2csnn2)cc1	22	-	-	-	-
Fc1ccccc1N1CCN(c2nccn3nc(-c4ccc(Br)cc4)cc23)CC1	.	.	-	.	.
CCC(=O)Nc1cc(-c2cc3ccccc3oc2=O)ccc1OC	-	-	-	2.94µM	-
O=C(CN1C(=O)C2C3C=CC(C3)C2C1=O)OCC(=O)c1ccccc1 (centres undefined)	21.0	-	-	-	37.4
CC1(C)CC(NC(=O)c2cccc(S(=O)(=O)Nc3cccc(Cl)c3)c2)CC(C)(C)N1	.	13.1µM	-	4.65µM	.
SMILES	Cycloheximide cs	Pf growth 48h	HCMV inh	Pf growth 96h	Shiga toxin inh
CCN(CC)CCCNC(=S)N1CCN(c2nc3ccccc3n2CC)CC1	-	?	-	-	-
O=C(CSc1ncccn1)Nc1cccc2ccccc12	22	-	-	-	-
CC(=O)N1CCc2c(sc3c2c(=O)n(-c2ccccc2)c(=O)n3Cc2ccccc2Cl)C1	-	?	-	12µM	-
CN(C(=O)COC(=O)C12CC3CC(CC(Cl)(C3)C1)C2)C1(C#N)CCCCC1	.	?	-	?	.
COc1cccc(C(O)c2nc(-c3ccc(N(C)C)cc3)cs2)c1 (centres undefined)	.	.	-	.	.
COc1ccc(-c2nonc2NC(=O)c2oc3ccccc3c2C)cc1OC	-	?	-	10µM	-
CC(=O)Nc1ccc(N(C(=O)Cc2c[nH]c3ccccc23)C(C(=O)NC2CCCCC2)c2ccco2)cc1 (centres undefined)	-	?	?	-	-

Assay outcomes deposited in PubChem by National Center for Advancing Translational Sciences (NCATS).
